Data on 40 molecules can be found in PubChem BioAssay (EPA / NIEHS).

Molecules are shown by their SMILES. Results filed as inconclusive are left out. The source made the active and inactive calls. The calls were made as follows: active = hit-call score of the fitted dose curve at least 0.9, where 1 is the maximum; inconclusive = response in the unintended direction; inactive = score below 0.9.

Sequence of human RAR-related Orphan Receptor gamma (RORg), RORC (gene 6097) (P51449 whole entry, looked up): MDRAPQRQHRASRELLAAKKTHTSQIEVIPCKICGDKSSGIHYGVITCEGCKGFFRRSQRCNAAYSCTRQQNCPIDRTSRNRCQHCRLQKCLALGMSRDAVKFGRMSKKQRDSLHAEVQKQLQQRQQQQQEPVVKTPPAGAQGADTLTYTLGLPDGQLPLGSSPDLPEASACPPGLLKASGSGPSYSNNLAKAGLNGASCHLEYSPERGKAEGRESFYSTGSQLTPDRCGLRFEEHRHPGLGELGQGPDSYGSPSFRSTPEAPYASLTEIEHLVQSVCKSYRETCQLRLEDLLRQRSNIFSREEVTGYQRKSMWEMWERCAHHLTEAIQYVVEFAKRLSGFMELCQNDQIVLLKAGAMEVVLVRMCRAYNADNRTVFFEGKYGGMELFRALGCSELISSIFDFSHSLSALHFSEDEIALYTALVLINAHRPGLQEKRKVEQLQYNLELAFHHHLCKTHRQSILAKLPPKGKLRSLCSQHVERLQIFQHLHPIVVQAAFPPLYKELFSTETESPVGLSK

The target of the assay is human RAR-related Orphan Receptor gamma (RORg), RORC (gene 6097) (UniProt P51449). The assay is described as follows: ATG_RORg_TRANS: Attagene TRANS-FACTORIAL HepG2 Assay for human RAR-related Orphan Receptor gamma (RORg) (AID 2283011). As to the method:
ATG_TRANS is a cell-based, multiplexed-readout assay that uses HepG2, a human liver cell line, with measurements taken at 24 hours after chemical dosing in a 24-well plate.ATG_RORg_TRANS is one of 30 assay component(s) measured or calculated from the ATG_TRANS assay. It is designed to make measurements of mRNA induction, a form of inducible reporter, as detected with fluorescence intensity signals by Reverse transcription polymerase chain reaction (RT-PCR) and Capillary electrophoresis technology.Data from the assay component ATG_RORg_TRANS was analyzed into 1 assay endpoint. This assay endpoint, ATG_RORg_TRANS, was analyzed in the positive analysis fitting direction relative to DMSO as the negative control and baseline of activity. Using a type of inducible reporter, measures of mRNA for gain-of-signal activity can be used to understand the reporter gene at the transcription factor-level as they relate to the gene RORC. Furthermore, this assay endpoint can be referred to as a primary readout, because this assay has produced multiple assay endpoints where this one serves a reporter gene function. To generalize the intended target to other relatable targets, this assay endpoint is annotated to the nuclear receptor intended target family, where the subfamily is orphan.
Human liver HepG2 cells are transiently transfected with multiple reporter transcription units (MRTUs) in 6-well plates using FuGene 6 reagent (Roche; 3 ml FuGene/1 mg DNA). The MRTU constructs are regulated by a cis-regulating element (promoter). […] A major difference between the CIS and TRANS system is that in CIS activities of endogenous TFs are measured, whereas the TRANS assay evaluates changes in activities of exogenous, chimeric NR-Gal4 proteins. […] At the end of 24 hour incubation, total RNA was isolated using TriZol reagent (Invitrogen). The isolated RNA is then reverse-transcribed using oligo(dT) primer and Mo-MLV reverse transcriptase (Invitrogen) with DNAse I (Ambion) treatment for 30 min. The one-tenth of the produced cDNA was amplified by PCR using Taq DNA polymerase (Invitrogen) and two reporter sequence-specific primers. The PCR products were fluorescently labeled by primer extension with 6-arboxyfluorescein (6-FAM) 5'-labeled reporter sequence-specific primer (2 min at 95 C, 20 s at 68 C and 10 min at 72 C) and these products were digested with 5U of HpaI (New England Biolabs) for 2h at 37 C. The fragments were purified using Qiaquick PCR columns (Qiagen), analyzed on an ABI 3130xL genetic analyzer (Applied Biosystems) with peak positions identified by using a set of X-rhodamine (ROX)-labeled MapMarker1000 molecular weight standards (BioVentures). The raw capillary electrophoresis data was processed using Attagraph software (Attagene).
For `CCOC(=O)/C=C\C(=O)OCC`, the outcome was inactive. The value for `O=C(OCCc1ccccc1)c1ccccc1` was “inactive”.

As to `CCCCC(CC)COS(=O)(=O)O` (stereo not given), the outcome was inactive. In the case of `Oc1ccc(/C=C/c2cc(O)cc(O)c2)cc1`, the call was inactive. On to `CCC(C)C(=O)OC` (stereo not given), for which the molecule was called inactive. Take `Nc1ccc(O)c([N+](=O)[O-])c1`: the molecule was classed as inactive. The value for `CC(C)[N+](C)(CCOC(=O)C1c2ccccc2Oc2ccccc21)C(C)C` was “inactive”; that for `N#Cc1ccc(C2CCCc3cncn32)cc1` (stereo not given) was “inactive”; that for `O=C1CCCN1C1CCCCC1` was “inactive”. `CCCCCCCCCCCCC`: the molecule was called inactive. In the case of `[Cl][Eu]([Cl])[Cl]`, the outcome was inactive. In the case of `CC(C)(CO)C(O)C(=O)NCCCO` (stereo not given), the call was inactive. On to `COCC(=O)O`, for which the result was inactive.

As to `CCCCCCCCCC[N+](C)(CCCCCCCCCC)CCC[Si](OC)(OC)OC`, the molecule was called inactive. Turning to `CCCCCCCCCCCC(=O)N(C)CC(=O)O`, the call was inactive.

Take `CCN1CN(CC)CN(CC)C1`: the outcome was inactive. As to `CCCCC(=O)O`, the molecule was classed as inactive. As for `CC(CC(C)C)=NO`, the entry is “inactive”; as for `CCOC(=O)C1=NN(c2ccc(Cl)cc2Cl)C(C)(C(=O)OCC)C1` (stereo not given), “inactive”; as for `CCCCNS(=O)(=O)c1ccccc1`, “inactive”. Regarding `CCC1COC(=O)O1` (stereo not given), the molecule was classed as inactive. `C=C(C)[C@@H]1CC=C(C)CC1`: the result was inactive. As for `CC(C)(C)N`, the entry is “inactive”. For the molecule `C=CC(=O)OCCCCCCCCCC`, the call was inactive. Regarding `C=C(C)OC(C)=O`, the result was inactive. Regarding `O=C(Cl)c1c(Cl)c(Cl)c(C(=O)Cl)c(Cl)c1Cl`, the molecule was classed as inactive. The value for `CCCC(CC)c1ccccc1` (stereo not given) was “inactive”; that for `CCCCOC(=O)C(C)CC` (stereo not given) was “inactive”. In the case of `CCOC(=O)C1=NOC(c2ccccc2)(c2ccccc2)C1`, the molecule was called inactive.

As for `CC(=O)OC1CCCCC1C(C)(C)C` (stereo not given), the outcome was inactive. With `CCCCCCCCCCCCCC(=O)OC(C)C`, the molecule was called inactive. For the molecule `O=S(=O)(O)c1ccc(Nc2nc(Nc3ccc(C=Cc4ccc(Nc5nc(Nc6ccc(S(=O)(=O)O)cc6)nc(N(CCO)CCO)n5)cc4S(=O)(=O)O)c(S(=O)(=O)O)c3)nc(N(CCO)CCO)n2)cc1`, the call was inactive. `CC(C)C(=O)OCCc1ccccc1`: the outcome was inactive. For the molecule `CC(C)OC(=O)c1ccccc1`, the result was inactive. The value for `CCCCOCCOC(=O)COc1ccc(Cl)cc1Cl` was “inactive”. For the molecule `CCN(CC)c1cccc(C)c1`, the molecule was called inactive.

Take `O=C(O)CC(C(=O)O)S(=O)(=O)O` (stereo not given): the result was inactive. With `CCc1cccc(C)c1N`, the result was inactive. On to `CC(C)=NNC(N)=S`, for which the call was inactive. For the molecule `Cc1cc(C)c(C=O)c(C)c1`, the outcome was inactive.
